Compounds with a hit are over-represented: about 2.3% of the library has one in this group of screens.
697 NFkB inh – inhibitors of the PMA/ionomycin-induced NF-kB reporter in 697 B cells | 697 B-cell NF-kB luciferase reporter, 16 h | inhibition, % at 4 µM | 330,000 compounds, 0.33% hits | AID 435022; in the data active = inhibition above about 35%
Jurkat NFkB inh – lowers PMA/ionomycin-induced NF-kB signal in Jurkat cells; 330,000 compounds, 0.53% hits; PMA/ionomycin-induced NF-kB luciferase reporter, luminescence; inhibition, % at 4 µM; in the data active = inhibition above about 50%
MITF TRPM1 inh – MITF TRPM1 promoter inhibition in SK-MEL-5 cells; SK-MEL-5 TRPM1 promoter luciferase, 24 h; 330,000 compounds, 0.83% hits; inhibition, % at 12.5 µM;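 active = mean inhibition across replicates of 60% or more, whatever share of single replicates reaches that level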
Gli-Sufu block – Gli-Sufu pathway antagonism | Sufu-KO-LIGHT fibroblasts, Gli luciferase reporter luminescence | inhibition, % at 5 µM | 340,000 compounds, 0.74% hits | AID 588413;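 active = inhibition above about 55%, limit read from the data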;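 also: 0% = DMSO-treated cells and 100% = wells with medium but no cells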
Shn3 3UTR inh – inhibitors of Schnurri-3 3'UTR reporter in osteoblasts | Clone20 osteoblast Shn3 3'UTR firefly luciferase, 24 h | AID 588674 | inhibition, % at 12.5 µM | 360,000 compounds, 0.52% hits;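 active = mean inhibition of at least 75% with every replicate also reaching 75%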;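 also: 0% = median of neutral control wells and 100% = pilot-screen positive control compound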
EBV LMP1 NFkB – Epstein-Barr LMP1 NF-kappaB reporter inhibition. inhibition, % at 12.5 µM. LMP1-induced NF-kappaB luciferase reporter cells, luminescence. AID 504558. 350,000 compounds, 0.69% hits; in the data active = inhibition above about 41%;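 also: 0% = neutral control wells and 100% = reference inhibitor control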
Gli-Sufu confirm – Gli-SUFU antagonism confirmation, single concentration | shares compounds with Gli-Sufu block | Sufu-KO-LIGHT cells, Gli luciferase reporter, luminescence | inhibition, % at 5 µM | 2,500 compounds, 40% hits;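 active = mean inhibition at 5 µM reaching about 45%, limit read from the data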;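 also: plate controls were DMSO-treated cells for no effect and wells lacking cells for full effect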
Gli cytotox – cytotoxicity counter-screen for Gli-SUFU antagonists; shares compounds with Gli-Sufu block; Sufu-KO-LIGHT cells cytotoxicity, ATP luminescence; cytotoxicity, % at 5 µM; 2,500 compounds, 32% hits; AID 651994;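 active = mean cytotoxicity at 5 µM above about 25%, limit read from the data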;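 also: cells exposed to compound overnight for roughly 16 to 18 hours; plate controls were DMSO wells with cells for no effect and medium without cells for full effect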
Wnt3a cs – Wnt3a reporter inhibition counter-screen. Wnt-LIGHT cells, Wnt3a-driven luciferase reporter, luminescence. shares compounds with Gli-Sufu block. AID 651995. inhibition, % at 6.25 µM. 2,500 compounds, 20% hits;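 active = mean inhibition above about 25%, limit read from the data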
Starred values were filed as active, the others as inactive; . = not tested or not shown; ! = repeats disagree.

SMILES	697 NFkB inh	Jurkat NFkB inh	MITF TRPM1 inh	Gli-Sufu block	Shn3 3UTR inh	EBV LMP1 NFkB	Gli-Sufu confirm	Gli cytotox	Wnt3a cs
Cc1nnsc1C(=O)N/N=C/c1ccccc1	5	-11	-1	-7	2	4	.	.	.
CC(C)c1ccc(NC(=O)N2CCOCC2)cc1	-35	-51	-41	60*	-64	-14	-11	4	-55
C[C@H](CO)N1C[C@H](C)[C@@H](CN(C)S(=O)(=O)c2cn(C)cn2)Oc2ccc(NC(=O)Nc3ccccc3)cc2C1=O	7	-1	0	96*	1	0	12	3	-47
COc1ccc(-n2nc(C(=O)NCC(=O)N3CCC(C)CC3)c3ccccc3c2=O)cc1Cl	-62	-68	-70	-43	-50	-19	.	.	.
COc1ccc(N2C(=O)c3ccc(C(=O)OC(C)C)cc3C2=O)cc1	11	1	5	91*	7	7	21	20	22
O=C(CN(c1ccccc1)S(=O)(=O)c1ccccc1)N1CCOCC1	4	0	5	9	5	-5	.	.	.
Cc1ccc(C)c(Oc2cc(NC(=O)CCCn3nc(C)c([N+](=O)[O-])c3C)cc([N+](=O)[O-])c2)c1	1	6	9	50	74	4	17	12	-20
O=C(CN1C(=O)c2ccccc2S1(=O)=O)c1ccccc1	15	-2	60	73*	52	61*	80*	11	93*
CC1CCc2c(sc3nc(CN4CCOCC4)nc(NS(=O)(=O)c4cccc([N+](=O)[O-])c4)c23)C1 (stereo not drawn)	3	1	7	-18	-1	13	.	.	.
Cc1ccc(NC(=O)c2cccs2)cc1[N+](=O)[O-]	-15	-20	-28	-1	-13	-12	.	.	.
O=C(Nc1cc(N2CCCCC2)ncn1)c1ccccc1	4	-10	1	72*	-41	-11	77*	5	-72
CC1CCCC(C)N1C(=O)COC(=O)Cn1cnc2c1c(=O)n(C)c(=O)n2C (stereo not drawn)	1	0	-5	-2	7	2	.	.	.
CN(Cc1ccc(OCC(O)CN2CCCCC2)cc1)Cc1ccnc2ccccc12 (stereo not drawn)	.	.	15	65*	87*	13	46*	21	11
COc1cc(C(=O)NC2CC3CCCC(C2)N3Cc2ccccc2)cc(OC)c1OC (stereo not drawn)	-52	-24	-1	18	16	4	.	.	.
Fc1ccc(C2CCCN2Cc2nc(Cc3ccccc3F)no2)cc1 (stereo not drawn)	20	-13	-1	-7	25	-12	.	.	.
Cc1cc(C)n2nc(C(=O)N3CCN(c4ccc([N+](=O)[O-])cc4)CC3)nc2n1	7	-13	-6	-1	-11	0	.	.	.
Cc1c(C(C)C)c(=O)n(-c2ccc(S(=O)(=O)NCc3ccccc3)cc2)n1C	-9	47	22	71*	83*	13	63*	23	6
Cn1c(=O)c2ccccc2n(Cc2cccc(F)c2)c1=O	-50	-19	-13	54	13	9	27	3	0
CC(=O)NCC1(c2ccccc2)CCN(CCCC(=O)c2ccc(F)cc2)CC1	.	.	.	.	-3	2	.	.	.
CN1CCC(CNC(=O)Nc2ccccc2)(c2ccccc2)CC1	14	18	-14	8	2	-3	.	.	.
CCn1c(SCC(=O)NNC(=O)Cc2ccccc2)nnc1-c1ccncc1	5	9	7	-6	0	-7	.	.	.
CC(=O)Nc1ccc(CNc2ncnc3ccc(-c4c(C)noc4C)cc23)cc1	-79	-21	12	73*	0	20	78*	31*	-22
c1ccc2c(c1)OCC(CNc1ncnc3sccc13)O2 (stereo not drawn)	.	.	7	76*	67	19	74*	20	22
Cc1ccc2c(c1)N(CCC(=O)NCc1ccccn1)C(=O)CO2	14	0	11	53	17	-8	8	0	5
CCOc1ccc(S(=O)(=O)Nc2ccccc2C(=O)N(C)C2CCN(C)CC2)cc1	3	-14	-9	.	-49	8	.	.	.
SMILES	697 NFkB inh	Jurkat NFkB inh	MITF TRPM1 inh	Gli-Sufu block	Shn3 3UTR inh	EBV LMP1 NFkB	Gli-Sufu confirm	Gli cytotox	Wnt3a cs
CC(C)(C)[C@H]1COC(=O)[C@H](NC(=O)OCC2c3ccccc3-c3ccccc32)C/C=C\C[C@@H](CC(=O)N[C@@H](CO)Cc2ccccc2)C(=O)N1	-1	13	6	57*	3	3	51*	20	-32
O=C(/C=C/c1ccc(O)c(O)c1)OC(Cc1ccc(O)c(O)c1)C(=O)O (stereo not drawn)	9	-1	.	-1	16	-1	.	.	.
Cc1cc(NCCN2CCOCC2)n2nc(C)c(-c3ccccc3)c2n1	15	-3	-8	-2	3	-7	.	.	.
CCCCC(=O)Nc1nc(C)c(-c2csc(Nc3cc(OC)ccc3OC)n2)s1	-8	1	21	95*	21	-6	33	25	17
Cc1ccc(OCCC(=O)N2CCN(c3ccc(O)cc3)CC2)cc1	-40	-19	-12	54	2	-4	35	15	0
Cn1c(O)c(N=NC(=O)CNC(=O)c2cccnc2)c2ccccc21	11	4	-1	51	-8	-2	25	0	4
CC(=O)NC1=NC(=O)/C(=C/N2CCCCC2)S1	6	-16	-5	1	1	-1	.	.	.
COC(=O)Oc1ccc(/C=C/C(=O)OC(C)C)cc1OC(=O)OC	-148	24	-63	53	94*	-14	29	24	-6
CCOc1ccccc1NC(=O)CSc1nnnn1-c1ccccc1	11	-2	-3	-5	35	-1	.	.	.
O=c1ccc2ccc(O[C@@H]3O[C@H](CO)[C@@H](O)[C@H](O)[C@H]3O)c(O)c2o1	10	8	10	-2	-5	3	.	.	.
CCc1nc(N2CCN(S(C)(=O)=O)CC2)c2c3c(sc2n1)CCCC3	5	-29	-2	-1	2	-21	.	.	.
O=c1c2ccccc2cnn1CCOc1ccccc1	-163	-28	58	59*	58	74*	38	18	95*
COc1ccc(Nc2nc(N3CCOCC3)nc(N3CCOCC3)n2)c(OC)c1	10	-16	-15	59*	-4	-20	42	-5	15
CC(C)C(=O)Nc1ccc(C(=O)CSc2nnc(C3CC3)n2C2CC2)cc1	17	13	-6	-4	-2	-2	.	.	.
CS(=O)(=O)N1CCCC(C(=O)N2CCc3ccccc3C2)C1 (stereo not drawn)	-4	-4	11	55	-15	0	20	12	-29

Screens (PubChem BioAssay)
